# From PubChem
# Only some compounds are listed: those with a hit (about 4.6% of all), similar ones and a draw of the others.
# TRHR enhancer: allosterically enhances the human TRH receptor; AID 493056; 360,000 compounds, 0.66% hits; TRHR cells, fluo-8 calcium fluorescence, EC20 TRH enhancement; enhancement, % at 2 µM; P34981; in the data active = enhancement above about 30%; also: 0% is about no effect
#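 Enhancer read-out: after compound pinning and an initial kinetic agonist-mode read, an EC20 of TRH (10 nM final) was injected and fluo-8 calcium signal (Ex 480/Em 530) followed at 1 s/cycle for 100 cycles in TRHR-expressing cells.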
# D1 ag: human D1 receptor agonism. activation, % at 2 µM. HEK293 T-REx D1 cells, calcium flux, agonist mode. 360,000 compounds, 1% hits. AID 504660; also: 0% is about no effect
# Target sequence (P21728 whole entry, looked up): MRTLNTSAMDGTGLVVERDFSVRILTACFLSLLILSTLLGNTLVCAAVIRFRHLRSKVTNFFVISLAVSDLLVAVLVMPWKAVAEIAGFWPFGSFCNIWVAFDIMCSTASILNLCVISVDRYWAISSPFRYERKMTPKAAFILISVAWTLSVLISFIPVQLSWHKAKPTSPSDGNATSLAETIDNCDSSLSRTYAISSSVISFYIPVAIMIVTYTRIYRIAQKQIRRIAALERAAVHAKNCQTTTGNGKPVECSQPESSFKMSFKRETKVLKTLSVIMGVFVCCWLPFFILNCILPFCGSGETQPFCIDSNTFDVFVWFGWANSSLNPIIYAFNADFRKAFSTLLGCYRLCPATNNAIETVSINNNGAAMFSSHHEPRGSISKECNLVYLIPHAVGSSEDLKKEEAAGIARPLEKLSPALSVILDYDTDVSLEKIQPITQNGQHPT
#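 Tetracycline-induced HEK293 TREx D1 cells, force-coupled to calcium signalling, were dye-loaded with a no-wash calcium kit. Compound was pin-added after a 10 s baseline. Fluorescence was read kinetically at 1 cycle/s for 180 s, with calcium rises flagged as agonism.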
# TRHR agonist: activates the human TRH receptor; P34981; activation, % at 2 µM; AID 493084; 360,000 compounds, 0.18% hits; TRHR cells, calcium flux fluo-8, FDSS agonist mode; also: 0% is about no effect
#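 Read-out: compound-evoked intracellular calcium rise in TRHR cells, fluo-8 dye, kinetic FDSS fluorescence at 1 s/cycle following a 10-cycle baseline. Cells cultured overnight before dye loading (30 min–1.5 h, RT).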
# D1 PAM: human D1 dopamine receptor positive modulation; P21728; HEK293 TREx D1 cells, calcium flux, dopamine EC20 potentiation; potentiation, % at 10 µM; 360,000 compounds, 0.036% hits; AID 504651; in the data active = potentiation above about 30%; also: 0% is about no effect
# D1 antag: blocks dopamine activation of the human D1 receptor; activity change, negative = inhibition, % at 10 µM; P21728; HEK293 TREx D1 cells, calcium flux, dopamine EC80; stronger effect = lower value; 360,000 compounds, 3.2% hits; AID 504652; in the data active = activity change below about -30%; also: % is scaled to controls: 0 for no effect and ±100 for the full control effect
#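 Calcium flux readout: force-coupled, inducible Hek293 Trex D1 line, cells induced overnight at 30 C with tetracycline, dye-loaded 30–90 min at RT. Antagonism scored against EC80 dopamine challenge given 180 s after compound.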
# The depositor's hits bear a star; . = not tested or not shown. Rule as the data show it, unless noted: active = activation above about 30%; inactive = the rest.
SMILES,TRHR enhancer,D1 ag,TRHR agonist,D1 PAM,D1 antag
CN(C)c1ccc(/C=C(/C#N)C(=O)NCc2ccccc2)o1,-2,102*,43*,-4,-3
O=C(COC(=O)C1CC1)Nc1ncc(Cl)cc1Cl,5,4,1,12,-4
COc1ccc(Nc2ccc(N3C(=O)CCCC3=O)cc2[N+](=O)[O-])cc1OC,-2,1,0,-2,3
CCSC1=N/C(=C\c2ccc(C(=O)O)cc2)C(=O)S1,-6,2,0,-8,-18
COC(=O)c1cc(C(=O)OC)cc(-n2c(C)cc(C=O)c2C)c1,1,2,0,3,-4
N#Cc1nc(Nc2cccc(-c3ccccc3)c2)nc(NC2CCCC2)n1,1,5,1,-5,-31*
CC[C@H](C)/C=C(C)/C=C/C1=CC2=CC(=O)[C@]3(C)OC(=O)[C@@H](C(C)=O)[C@@H]3C2=CO1,-6,42*,11,4,-14
COc1ccc(Cl)cc1C(=O)NNC(=O)CSc1nnc2ccccn12,5,3,-1,-5,4
NS(=O)(=O)c1ccc(CCNCc2cc(Br)ccc2OCc2ccccc2F)cc1,9,25,0,-3,-31*
COc1cccc(-n2nc(C(=O)O)c3ccccc3c2=O)c1,-3,2,1,-2,27
Cc1ccc(S(=O)(=O)N2CCN(C(=O)CSc3ccc(Cl)cc3)CC2)cc1,-1,1,0,-4,-17
O=[N+]([O-])c1ccc2nc(NS(=O)(=O)c3ccccc3[N+](=O)[O-])sc2c1,-6,68*,6,.,-39*
CC1C(=O)N2CCCc3cc(S(=O)(=O)Nc4ccccc4C(N)=O)cc1c32 (stereo unspecified),32*,2,0,-4,-5
COc1ccc(-c2nnc(NC(=O)CSc3ccc(Cl)cc3)s2)cc1OC,25,2,1,5,0
CSc1nnc(C)c(/C=C/Nc2ccc(F)cc2)n1,-2,32*,10,-2,0
O=C(Nc1ccc(Cl)c(C(F)(F)F)c1)c1ccco1,3,-1,-1,-3,-29
CN=C1C([N+](=O)[O-])=CC=C2C1=NC1(CCCCC1)N2O,-2,0,-1,-3,-17
Nc1ccc(C(=O)Nc2ccc(OC(F)(F)C(F)F)c(NC(=O)c3ccc(N)cc3)c2)cc1,1,3,0,1,-32*
CCOC(=O)C1(Cc2ccc(OC)cc2)CCN(C(=O)c2cc(C)on2)CC1,-2,4,0,3,-33*
Cc1cc(O)c(NC(=O)c2cc([N+](=O)[O-])ccc2Cl)cc1C,1,11,-2,-3,-4
COc1ccc(N2CC(C(=O)Nc3ccc([N+](=O)[O-])cc3Br)CC2=O)cc1 (stereo unspecified),0,-1,0,-6,-5
COc1ccc(/C=C(/NC(=O)c2cccc([N+](=O)[O-])c2)C(=O)O)cc1,-4,2,-1,-10,-17
CN1CCN(C(=O)C2=C[C@@H](c3csc4ccccc34)C[C@@H](OCc3ccc(CO)cc3)O2)CC1,-6,41*,2,-2,-5
Cc1ccc(NC(=O)C2(C)Cc3ccccc3C(=O)O2)c(C)c1 (stereo unspecified),50*,8,1,0,-4
CC(=O)c1cccc(NC(=O)C2CCN(S(=O)(=O)c3ccc4[nH]c(=O)ccc4c3)CC2)c1,-2,0,0,0,13
SMILES,TRHR enhancer,D1 ag,TRHR agonist,D1 PAM,D1 antag
COc1ccc(OCc2nnc(SCC(=O)NC3CC4CCC3C4)o2)cc1 (stereo unspecified),20,6,-1,-4,-1
CSc1cccc(NC(=S)Nc2cc(C)ccc2C)c1,-5,2,1,-6,-40*
CCN(CC)CCNC(=O)c1ccccn1,-2,1,1,0,-32*
O=C(CN1C(=O)NC(c2ccccc2)(c2ccccc2)C1=O)N1CCOCC1,-1,-1,0,-5,5
CCOc1ccc(N=C2NC(=O)C(CC(=O)Nc3ccccc3)S2)cc1 (stereo unspecified),0,1,0,-3,-3
CCOC(=O)C1CN(S(=O)(=O)c2ccc(C)cc2)c2ccccc2O1 (stereo unspecified),-1,6,2,-6,-45*
CCNC(=O)/C(C#N)=C/c1c(N2CCN(c3ccc(OC)cc3)CC2)nc2c(C)cccn2c1=O,-20,1,-1,-4,-19
COc1cccc2cc(C(=O)N(Cc3cccs3)CC3CCCO3)c(=O)oc12 (stereo unspecified),3,1,0,-4,-38*
Cc1ccc(/C=C2/NC(=O)N(Cc3ccccc3F)C2=O)s1,-1,43*,14,-4,9
COc1ccc(/C=C(/C(=O)c2ccc(Cl)cc2Cl)n2cncn2)cc1,-5,2,2,-4,2
CCOc1ccccc1NC(=O)c1ccc(S(=O)(=O)N2CCCCC2)cc1,32*,9,-1,-6,-10
Cc1cc(NCc2ccccc2)nc2ccccc12,-7,34*,9,-22,-66*
CCCCN(CCCNC(=O)C1CCN(S(=O)(=O)N2CCOCC2)CC1)c1ccccc1,-4,3,-1,-4,-35*
C/C(Cn1cnc([N+](=O)[O-])n1)=N/NC(=O)COc1c(Cl)cc(Cl)cc1Cl,0,0,0,-9,-30*
CC(NC(=O)C1CC12CCC2)c1ccccc1 (stereo unspecified),0,2,-1,4,2
COc1cccc(CC(=O)N2CCCC(CO)(Cc3ccc(F)cc3F)C2)c1 (stereo unspecified),-7,7,0,-5,-47*
Cc1ccc(C(=O)NCC(=O)OCc2c(F)cccc2Cl)cc1,10,4,0,-3,4
COc1ccc(NS(=O)(=O)c2ccc(NC(=O)C3CC3)cc2)cc1,-18,12,0,-12,-87*
O=C1CCN(S(=O)(=O)c2ccc(Cl)cc2)CC1,-5,4,-1,-3,2
CCOC(=O)c1c(-c2cccs2)csc1NC(=O)C(C)(C)C,0,34*,0,9,9
Cc1noc(C(=O)NCc2cccnc2)c1Cl,20,2,0,-2,-2
CN(C)S(=O)(=O)Oc1ccc(C(=O)Nc2cccc(Cl)c2)cc1,5,24,-1,-7,-47*
CCCOCC1CC2(CC(C)(c3csc(N)n3)OC2=O)C(=O)O1 (stereo unspecified),6,-3,0,-2,8
